Experimental data reported in PubChem BioAssay (NCI).
About 83,000 compounds went through this panel and 20% of them were active in at least one assay; those are over-represented in the sample as a whole.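 Testing used 96-well plates and a 48-hour single-concentration exposure. Example: -40 means 40% of the starting cells died.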 Unmarked numbers belong to inactive results. Calls of active or inactive are those of the source. The calls were made as follows: active = growth percent below 10; inactive = the rest.

What was measured:
Experiment in all cases: NCI-60 one-dose screen, 48 h (100 = growth as untreated, 0 = no growth, -100 = all killed)
Conditions in all cases: 10 µM unless noted
SK-MEL-2 melanoma = system: SK-MEL-2 melanoma
EKVX NSCLC = system: EKVX NSCLC
SN12C renal = system: SN12C renal
UO-31 renal = system: UO-31 renal
TK-10 renal = system: TK-10 renal
ACHN renal = system: ACHN renal
CAKI-1 renal = system: CAKI-1 renal
A498 renal = system: A498 renal
MOLT-4 leukemia = system: MOLT-4 leukemia
CCRF-CEM leukemia = system: CCRF-CEM leukemia

SMILES	growth (SK-MEL-2 melanoma)	growth (EKVX NSCLC)	growth (SN12C renal)	growth (UO-31 renal)	growth (TK-10 renal)	growth (ACHN renal)	growth (CAKI-1 renal)	growth (A498 renal)	growth (MOLT-4 leukemia)	growth (CCRF-CEM leukemia)
COc1ccc2nc(NC(=O)CSc3nnc4n3S(=O)(=O)c3ccccc3N4c3ccccc3)sc2c1	87.9%	94.4%	107%	-39.9% (active)	103%	92.8%	-0.617% (active)	121%	6.47% (active)	
COc1ccc(-c2cc(Nc3ccnc(N4CCOCC4)n3)on2)cc1	42%	50.9%	47.2%	51.9%	69.1%	44.9%	51.8%	-0.776% (active)	21.2%	17.2%
O=S(=O)(Nc1ccc(Cl)c(F)c1)c1ccc(-c2cnc(C3CC3)o2)cc1	31.9%	34.4%	47.6%	48.6%	45.5%	47.5%	32.1%	-16.1% (active)	28.6%	
CSc1nc(Nc2cccc(NC(=O)CCl)c2)c(C#N)c(-c2cccc([N+](=O)[O-])c2)n1	57.5%	74.1%	34%	67.2%	137%	84.2%	52.2%	96.6%	1.11% (active)	-14.4% (active)
Cc1c(/C=C/[N+](=O)[O-])ccc2c1[nH]c1ccccc12	93.5%	98.6%	99.7%	94.3%	93.2%	111%	102%	83.6%	94.9%	87%
Cc1cc(C)c2nc3nc(C)cc(C)c3c(N)c2c1	30.4%	28.1%	24.9%	-1.17% (active)	41.4%	5.3% (active)	10.4%	47%	-18.6% (active)	42.3%
COc1ccc(-n2nc(C)c3c(Nc4ccc(NC(=O)Nc5ccc(Cl)c(C(F)(F)F)c5)cc4)ncnc32)cc1	-30.2% (active)	6.63% (active)	3.5% (active)	4.67% (active)	5.29% (active)	1.09% (active)	-3.15% (active)	-3.28% (active)	8.28% (active)	
CCOc1cc2ncc(C#N)c(Nc3ccc(F)c(Cl)c3)c2cc1NC(=O)CC1CCSS1 (configuration not stated)	-49.2% (active)	-55% (active)	-55.9% (active)	-92.4% (active)	-74.2% (active)	-90.7% (active)	-73.4% (active)	-53.7% (active)	-47% (active)	-20.2% (active)
O=C(CCl)Oc1ccc(-c2ccccc2)c(Br)c1	104%	115%	109%	92.8%	105%	108%	98.5%	95%	105%	118%
Cc1ccc(OC(=O)c2ccc(Cl)cc2)cc1	103%	99.1%	95.9%	102%	98.2%	95.6%	81.8%	114%	113%	55.9%
CCCCCCN(CCCCCC)CCC(O)c1ccc2ccccc2c1 (configuration not stated)	86.1%	71%	58.6%	38.4%	72%	68.7%	53%	48.3%	45.7%	41.8%
Cc1nc2c3c(-c4ccccc4)c(-c4ccccc4)oc3ncn2n1	101%	88.9%	96.5%	83.9%	108%	94.6%	88.6%	67.9%	89.9%	96.7%
COc1ccc(/C=C/C(=O)c2ccc(O)c(CN3CCN(c4cc5c(cc4F)c(=O)c(C(=O)O)cn5C4CC4)CC3)c2)cc1	34.5%	57.3%	7.55% (active)	3.15% (active)	52.7%	25.5%	32%	-0.877% (active)	45.7%	28.6%
